Test results: PubChem BioAssay (Tox21)
Results filed as inconclusive are left out. Entries that show only a call come without a potency. Unmarked numbers belong to inactive results. Active and inactive are the calls of the source. Calls follow the shape of the dose curve; as a rule, active = well fitted curve in the direction sought with a large enough effect in the repeat runs; inconclusive = weak or mixed curves; inactive = no such curve, though single readings can be large; an effect the other way counts as inactive or inconclusive.

tested on: not listed separately; assay: qHTS assay to identify small molecule antagonists of the estrogen related receptor (ERR) signaling pathway from Tox21 library - cell viability counter screen (AID 1224834); settings: ERR reporter cells viability, CellTiter-Fluor, 17.5 h; series mostly up to 92.4 µM; also: nearly all actives have a fitted effect of over 30% in size; also: potency is read from the fitted curve at half-maximal effect
Outline: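 Seeded ERR cells were rested 6 h at 37 C/5% CO2 before compounds, positive and negative controls or DMSO were added. Incubation continued for 17.5 h, and viability was then quantified by CellTiter-Fluor fluorescence.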

| Structure (SMILES) | Potency | viability change, negative = cytotoxic |
| --- | --- | --- |
| CCCCCCC/C=C/C=O | inactive | – |
| COc1ccnc2c1CCCCC2S(=O)c1nc2ccccc2[nH]1 (stereo unspecified) | inactive | – |
| O=C(O)c1ccncc1 | inactive | – |
| Cc1ccc(NC(=O)c2ccc(CN3CCN(C)CC3)cc2)cc1Nc1nccc(-c2cccnc2)n1 | 23.7 µM (active) | – |
| NC(=O)c1ccccc1C(N)=O | inactive | – |
| CCCCOc1ccc(N)cc1 | inactive | – |
| CC(=O)Nc1ccccc1O | inactive | – |
| Clc1cc(Cl)c2c(c1)N=C1CCCCCN1C2 | inactive | – |
| CCCCCCCCCCCCCCCCCCCl | – | -0.218% [at 8.39 µM] |
| CCCN(C1CCN(C(=O)C2CCNCC2)CC1)[C@@H]1CCc2ccc(OC)cc2C1 | inactive | – |
| N#C[C@@H]1CC(F)(F)CN1C(=O)CNC1CC2CCC(C1)N2c1ncccn1 (stereo partly specified) | inactive | – |
| COc1ccc(/C(C)=C/C(=O)O)c(OC)c1 | inactive | – |
| CC(C)(C)c1ccc(CCC=O)cc1 | inactive | – |
| CCCCCCCCCCCCSC#N | inactive | – |
| Cc1cc(SC2=C(O)C[C@@](CCc3ccc(N)cc3)(C(C)C)OC2=O)c(C(C)(C)C)cc1CO | inactive | – |
| C=C[Si](OCC)(OCC)OCC | inactive | – |
| Sc1nc(S)nc(S)n1 | inactive | – |
| CCCCCCCCCC(C)C=O (stereo unspecified) | inactive | – |
| CC(=O)Oc1cccc2c1C(=O)c1c(OC(C)=O)cc(C(=O)O)cc1C2=O | 29.8 µM (active) | – |
| N#CCCCC(C#N)CCC#N (stereo unspecified) | inactive | – |

biological target: Luciferin 4-monooxygenase (Photinus pyralis) (UniProt P08659); assay: qHTS assay to identify small molecule inhibitors of firefly luciferase (AID 1224835); also: nearly all actives have a fitted effect of over 25% in size; also: potency is read from the fitted curve at half-maximal effect; settings: purified P. pyralis luciferase, luminescence inhibition; series mostly up to 115 µM
Sequence (P08659 whole entry, looked up): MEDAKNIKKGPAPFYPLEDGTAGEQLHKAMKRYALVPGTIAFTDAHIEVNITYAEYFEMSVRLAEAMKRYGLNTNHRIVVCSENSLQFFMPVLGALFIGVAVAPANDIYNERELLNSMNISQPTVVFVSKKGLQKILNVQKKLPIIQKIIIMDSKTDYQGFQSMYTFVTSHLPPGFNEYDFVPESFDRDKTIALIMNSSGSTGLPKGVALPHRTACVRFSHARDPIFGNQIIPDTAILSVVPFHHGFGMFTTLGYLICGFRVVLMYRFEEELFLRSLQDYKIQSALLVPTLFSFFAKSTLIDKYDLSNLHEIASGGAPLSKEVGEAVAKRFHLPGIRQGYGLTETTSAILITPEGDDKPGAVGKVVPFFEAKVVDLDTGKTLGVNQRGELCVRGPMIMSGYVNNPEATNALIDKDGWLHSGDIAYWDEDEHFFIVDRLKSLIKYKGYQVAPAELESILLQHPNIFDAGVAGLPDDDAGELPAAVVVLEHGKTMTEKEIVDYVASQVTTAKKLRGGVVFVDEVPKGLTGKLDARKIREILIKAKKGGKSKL
Outline: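 Biochemical qHTS: compounds run as interplate titrations against purified firefly enzyme, with D-luciferin and ATP each at its KM concentration. Light output recorded by CCD imaging.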

| Structure (SMILES) | Potency | activity change, negative = inhibition |
| --- | --- | --- |
| COC(=O)Cc1cccc2ccccc12 | inactive | – |
| CC(C)(Cc1c[nH]c2ccccc12)NCC(O)COc1ccccc1C#N (stereo unspecified) | inactive | – |
| O=C(O)c1ccncc1 | 73 µM (active) | – |
| COC(=O)C(C)(C)C | inactive | – |
| O=C(C1CCCCC1)N1CC(=O)N2CCCc3ccccc3C2C1 (stereo unspecified) | inactive | – |
| O=C1c2ccccc2C(=O)c2c1ccc(O)c2O | 34.7 µM (active) | – |
| O=c1[nH]nc(-c2ccc([N+](=O)[O-])o2)o1 | inactive | – |
| O=C1c2ccccc2C(=O)C1c1ccc2ccccc2n1 | 0.111 µM (active) | – |
| CC(C)CC(C)(C)C | inactive | – |
| CCCCCCCCCCCCCCCCCCCl | – | 2.69% [at 10.5 µM] |
| CCCN(C1CCN(C(=O)C2CCNCC2)CC1)[C@@H]1CCc2ccc(OC)cc2C1 | inactive | – |
| N#C[C@@H]1CC(F)(F)CN1C(=O)CNC1CC2CCC(C1)N2c1ncccn1 (stereo partly specified) | inactive | – |
| COc1ccc(/C(C)=C/C(=O)O)c(OC)c1 | inactive | – |
| CCCCCCCCCCCCSC#N | inactive | – |
| Cc1cc(SC2=C(O)C[C@@](CCc3ccc(N)cc3)(C(C)C)OC2=O)c(C(C)(C)C)cc1CO | inactive | – |
| O=C(N[C@@H](Cc1ccccc1)[C@@H](O)C(=O)N1C[C@@H](O)[C@@H](O)C1)c1cc2cc(Cl)ccc2[nH]1 | inactive | – |
| O=Cc1ccc(Cl)c([N+](=O)[O-])c1 | inactive | – |
| CC1=CC(=C(c2ccc(N)cc2)c2ccc(N)cc2)C=CC1=N | – | -4.83% [at 10.5 µM] |
| CC(=O)Oc1cccc2c1C(=O)c1c(OC(C)=O)cc(C(=O)O)cc1C2=O | inactive | – |
| CC(C)C/C=C(\C=O)c1ccccc1 | inactive | – |
| COc1ccc(/C=C/c2cc(OC)cc(=O)o2)cc1 | 5.15 µM (active) | – |
| Oc1ccc(CCNCCCCCCNCCc2ccccc2)cc1O | inactive | – |
| CCn1nc(Cc2ccccc2)cc1C1CCN(C[C@H]2C[C@H](N(C)[C@@H](C(=O)O)C(C)C)C[C@@H]2c2cccc(F)c2)CC1 | inactive | – |
| Nc1cccc2c(=O)[nH][nH]c(=O)c12 | inactive | – |
| N#CCCCC(C#N)CCC#N (stereo unspecified) | inactive | – |

tested on: not listed separately; assay: qHTS assay to identify small molecule agonists of the constitutive androstane receptor (CAR) signaling pathway - cell viability counter screen (AID 1224836); settings: HepG2-CYP2B6-hCAR viability, CellTiter-Fluor, 23 h, PK11195 added to every well; series mostly up to 92.4 µM; also: nearly all actives have a fitted effect of over 45% in size
Outline: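 Using CellTiter-Fluor, viability of HepG2 cells harbouring hCAR and CYP2B6-2.2kb was measured following 23 h incubation with a 15-concentration compound series plus PK11195 (0.75 uM final).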

| Structure (SMILES) | Potency |
| --- | --- |
| CC(C)(Cc1c[nH]c2ccccc12)NCC(O)COc1ccccc1C#N (stereo unspecified) | inactive |
| CCCCCCC/C=C/C=O | inactive |
| COC(=O)/C=C/C(C)=C\C=C\C(C)=C\C=C\C=C(C)\C=C\C=C(C)\C=C\C(=O)O | inactive |
| COC(=O)C(C)(C)C | inactive |
| O=C(C1CCCCC1)N1CC(=O)N2CCCc3ccccc3C2C1 (stereo unspecified) | inactive |
| O=C1c2ccccc2C(=O)c2c1ccc(O)c2O | inactive |
| O=C1c2ccccc2C(=O)C1c1ccc2ccccc2n1 | inactive |
| CCCCOc1ccc(N)cc1 | inactive |
| CC(C)CC(C)(C)C | inactive |
| CC(=O)Nc1ccccc1O | inactive |
| COc1ccc(C(=O)Nc2ccccc2)cc1[N+](=O)[O-] | inactive |
| Clc1cc(Cl)c2c(c1)N=C1CCCCCN1C2 | inactive |
| CC(C)(C)c1ccc(CCC=O)cc1 | inactive |
| O=C(N[C@@H](Cc1ccccc1)[C@@H](O)C(=O)N1C[C@@H](O)[C@@H](O)C1)c1cc2cc(Cl)ccc2[nH]1 | inactive |
| Sc1nc(S)nc(S)n1 | inactive |
| O=Cc1ccc(Cl)c([N+](=O)[O-])c1 | inactive |
| CCCCCCCCCC(C)C=O (stereo unspecified) | inactive |
| CC(C)C/C=C(\C=O)c1ccccc1 | inactive |
| COc1ccc(/C=C/c2cc(OC)cc(=O)o2)cc1 | inactive |
| CCn1nc(Cc2ccccc2)cc1C1CCN(C[C@H]2C[C@H](N(C)[C@@H](C(=O)O)C(C)C)C[C@@H]2c2cccc(F)c2)CC1 | inactive |
| Nc1cccc2c(=O)[nH][nH]c(=O)c12 | inactive |
